FPR binder: human FPR ligands by binding competition, primary screen, cell-based, FPRL1 counter-screen, flow cytometry; FPR-expressing cells, fluorescent ligand binding; inhibition, % (no concentration beside the values); 24,000 compounds, 0.74% hits
LNCaP diff act: activators of LNCaP prostate cell differentiation, primary screen, flow cytometry side scatter; 24,000 compounds, 0.56% hits; 4 d; side scatter shift, % at 10 µM;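 active = side scatter shift above 30%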;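 also: androgen-responsive LNCaP prostate cancer cells in charcoal-stripped serum medium; higher shift means more granular cells and more differentiation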
S aureus QS inh: S. aureus quorum sensing inhibitors, primary screen, RNAIII-GFP reporter, flow cytometry; AID 527, 2006; 24,000 compounds, 0.3% hits; inhibition, % at 2 µM; S. aureus RN6390 RNAIII-GFP reporter, AIP-induced, flow cytometry 3 h;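 active = share of bacteria positive for the green fluorescent reporter and its mean brightness both inhibited by 50% or more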
FPRL1 binder: human FPRL1 ligands by binding competition, primary screen, cell-based, FPR counter-screen, flow cytometry | inhibition, % (test concentration not listed) | AID 441, 2006 | 24,000 compounds, 0.3% hits | FPRL1-expressing cells, fluorescent ligand binding inhibition
Target sequence (P25090 whole entry, looked up): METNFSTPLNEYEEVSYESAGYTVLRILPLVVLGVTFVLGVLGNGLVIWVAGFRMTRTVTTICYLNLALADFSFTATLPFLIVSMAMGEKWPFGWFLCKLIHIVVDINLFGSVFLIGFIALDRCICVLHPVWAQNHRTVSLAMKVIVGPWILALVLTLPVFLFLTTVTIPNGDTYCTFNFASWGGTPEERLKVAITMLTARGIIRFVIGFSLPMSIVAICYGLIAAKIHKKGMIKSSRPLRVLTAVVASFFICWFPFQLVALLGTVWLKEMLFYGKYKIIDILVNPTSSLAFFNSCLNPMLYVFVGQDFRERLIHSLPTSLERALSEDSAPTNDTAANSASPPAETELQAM
Numbers stand for hits. An excerpt weighted towards active compounds, which were near 1.7% of everything screened. Rule as the data show it, unless noted: active = inhibition above about 30%; inconclusive = no clear call, values can overlap the other calls; inactive = below that.

For CCC(=O)Nc1ccccc1Nc1cc(C#N)c(C#N)cc1[N+](=O)[O-] the results were FPR binder inactive and FPRL1 binder inactive.
Nc1c(C(O)(C(F)(F)F)C(F)(F)F)ccc2ccccc12 was read as FPR binder inactive, LNCaP diff act inactive, S aureus QS inh 63 and FPRL1 binder inactive.
For Cc1nc2c(-c3ccc(F)cc3)c(C)nn2c(C)c1CCC(=O)NC(C)CCc1ccco1 (stereo not given) the results were FPR binder 44, LNCaP diff act inactive, S aureus QS inh inactive and FPRL1 binder inactive.
CCC(SC1=Nc2ccccc2C2=NC(CC(C)C)C(=O)N12)C(=O)Nc1ccc2c(c1)OCO2 (stereo not given) was read as FPR binder 58, LNCaP diff act inactive, S aureus QS inh inactive and FPRL1 binder inactive.
Screening Cc1c(C(=O)NC2CCCc3ccccc32)oc2ccc(S(=O)(=O)N3CCOCC3)cc12 (stereo not given) returned FPR binder 38, LNCaP diff act inactive, S aureus QS inh inactive and FPRL1 binder inactive.
COc1cccc(C2C(C(N)=O)=C(C)Nc3nc(-c4ccccc4Cl)nn32)c1 (stereo not given) was read as FPR binder inactive, LNCaP diff act inactive, S aureus QS inh inactive and FPRL1 binder inactive.
For O=c1[nH]c2c(s1)C(c1ccco1)C1C3CCC(C3)C1S2 (stereo not given) the results were FPR binder inactive, LNCaP diff act inactive, S aureus QS inh inactive and FPRL1 binder inactive.
Screening CC1Cc2ccccc2N1S(=O)(=O)c1cnc[nH]1 (stereo not given) returned FPR binder inactive, LNCaP diff act inactive, S aureus QS inh inactive and FPRL1 binder inactive.
COc1ccc(-c2ccc(-c3noc(-c4ccccc4)n3)c(OC)n2)cc1 was read as FPR binder inactive, LNCaP diff act 34, S aureus QS inh inactive and FPRL1 binder inactive.
Screening CCOC(=O)c1nnn(-c2nonc2N)c1CN(C)Cc1ccccc1 returned FPR binder inactive, LNCaP diff act inactive, S aureus QS inh inactive and FPRL1 binder inactive.
`O=c1cc(N2CCN(Cc3ccccc3)CC2)[nH]c(=O)n1Cc1ccc(F)cc1` gave FPR binder inactive, LNCaP diff act inactive, S aureus QS inh inactive and FPRL1 binder inactive.
For CN(C)c1ccc(CNC2CC(C)(C)NC(C)(C)C2)cc1 the results were FPR binder inactive, LNCaP diff act 36, S aureus QS inh inactive and FPRL1 binder inactive.
Screening COc1ccc(-c2cc(C(F)(F)F)nc(N3CCOCC3)n2)cc1OC returned FPR binder inactive, LNCaP diff act inactive, S aureus QS inh inactive and FPRL1 binder inactive.
For O=S(=O)(c1cnc[nH]1)N1CCc2ccccc21 the results were FPR binder inconclusive, LNCaP diff act inactive, S aureus QS inh inactive and FPRL1 binder 33.
COc1ccccc1Oc1c(C)oc2c(CN(C)C)c(O)ccc2c1=O was read as FPR binder inactive and FPRL1 binder 30.
`COc1ccc(S(=O)(=O)NCCSCc2ccco2)cc1Cl` gave FPR binder inactive, LNCaP diff act inactive, S aureus QS inh inactive and FPRL1 binder inactive.
O=C1C(CCS(=O)c2ccccc2)C(=O)N(c2ccccc2)N1c1ccccc1 (stereo not given) was read as FPR binder 34, LNCaP diff act inactive, S aureus QS inh inactive and FPRL1 binder inactive.
Screening COc1cc(OC)cc(-c2nnc(Nc3nc4c(F)cccc4s3)o2)c1 returned FPR binder inactive, LNCaP diff act inactive, S aureus QS inh inactive and FPRL1 binder inactive.
COc1ccc(-c2nnc3ccc(SCC(=O)N4CCN(c5ccccc5)CC4)nn23)cc1 was read as FPR binder inactive, LNCaP diff act inactive, S aureus QS inh inactive and FPRL1 binder inactive.
`CCOc1cc(NC(=O)c2ccco2)c(OCC)cc1NC(=O)CCc1ccc(OC)cc1` gave FPR binder 33, LNCaP diff act inactive, S aureus QS inh inactive and FPRL1 binder inactive.
`COc1ccc(-c2nnc(Nc3nc4c(OC)cccc4s3)o2)cc1` gave FPR binder 52, LNCaP diff act inactive, S aureus QS inh inactive and FPRL1 binder inactive.
COC(=O)c1ccc(C(=O)OC)c(NC(=O)c2ocnc2C)c1 was read as FPR binder inactive, LNCaP diff act inactive, S aureus QS inh inactive and FPRL1 binder inactive.
For Cc1c(C(=O)NC2CC2)oc2ccc(S(=O)(=O)N3CCCCCC3)cc12 the results were FPR binder inactive, LNCaP diff act inactive, S aureus QS inh inactive and FPRL1 binder inactive.
CCc1ccc2[nH]c(=O)c(CN(CCCN3CCOCC3)C(=O)Nc3ccc(F)cc3)cc2c1 was read as S aureus QS inh 93.
`Cc1oc(-c2ccc(Cl)cc2)nc1CN1CCC(C(=O)N2CCN(Cc3ccccc3)CC2)CC1` gave FPR binder inactive, LNCaP diff act 78, S aureus QS inh inactive and FPRL1 binder inactive.
